Test results from PubChem BioAssay AID1159580 (chemical genetic matrix, 2015).
Several values for one entry are separate records, joined by “and”; a condition that tells them apart may be missing. Equal entries are not always repeated. The campaign covered roughly 5,500 compounds. About 2,000 (36%) were called active. Another 18% or so got no clear call; they are omitted. No stated cut-off is given here; in the data, active means normalized growth mostly below about 0.91 (no sharp cut-off); inconclusive means no clear call, values can overlap the other calls; inactive means mostly above about 0.92. Some of the results follow.

Experiment: chemical genetic growth profiling, strain panel (AID 1159580);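 further: tested at 20 µM; growth read once vehicle control cultures reached saturation at 30 °C; 1 = growth at the plate median or of vehicle wells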
Details: S. cerevisiae deletion strains, growth OD

Measured: normalized growth

NC(=O)c1cccc(N)c1
inactive: locus YAL013W, strain DEP1, stronger effect = lower value 1 and 1.01 | locus YAL021C, strain ccr4, stronger effect = lower value 0.979 | locus YAL026C, strain drs2, stronger effect = lower value 0.97 | locus YAL030W, strain snc1, stronger effect = lower value 0.992 | locus YAL040C, strain CLN3, stronger effect = lower value 1 | locus YBL061C, strain skt5, stronger effect = lower value 0.977 | locus YBR009C, strain hhf1, stronger effect = lower value 0.998 | locus YBR021W, strain FUR4, stronger effect = lower value 0.968 | locus YBR023C, strain chs3, stronger effect = lower value 0.981 | locus YBR171W, strain sec66, stronger effect = lower value 0.962 | locus YBR229C, strain ROT2, stronger effect = lower value 1 | locus YBR231C, strain swc5, stronger effect = lower value 0.967 | locus YBR279W, strain paf1, stronger effect = lower value 0.99 | locus YCL011C, strain gbp2, stronger effect = lower value 0.957 | locus YCL016C, strain dcc1, stronger effect = lower value 0.988 | locus YCL029C, strain bik1, stronger effect = lower value 1 | locus YCL061C, strain MRC1 (second series), stronger effect = lower value 1 | locus YCL069W, strain vba3, stronger effect = lower value 0.962 | locus YCR088W, strain abp1, stronger effect = lower value 0.972 | locus YDL005C, strain med2, stronger effect = lower value 0.969 | locus YDL035C, strain GPR1, stronger effect = lower value 1 | locus YDL040C, strain nat1, stronger effect = lower value 0.988 | locus YDL074C, strain BRE1, stronger effect = lower value 1.01 | locus YDL101C, strain DUN1, stronger effect = lower value 1.01 | locus YDL134C, strain PPH21, stronger effect = lower value 0.999 | locus YDL185W, strain tfp1, stronger effect = lower value 1.01 | locus YDL192W, strain arf1, stronger effect = lower value 0.999 | locus YDR001C, strain nth1, stronger effect = lower value 0.979 | locus YDR069C, strain doa4, stronger effect = lower value 0.966 | locus YDR101C, strain arx1, stronger effect = lower value 0.987 | locus YDR137W, strain rgp1, stronger effect = lower value 0.976 | locus YDR150W, strain NUM1, stronger effect = lower value 1.01 | locus YDR159W, strain sac3, stronger effect = lower value 0.965 | locus YDR162C, strain NBP2, stronger effect = lower value 1 | locus YDR195W, strain ref2 0.958 | locus YDR297W, strain sur2, stronger effect = lower value 0.98 | locus YDR318W, strain mcm21, stronger effect = lower value 0.985 | locus YDR334W, strain swr1, stronger effect = lower value 0.96 | locus YDR335W, strain msn5, stronger effect = lower value 0.97 | locus YDR363W, strain ESC2, stronger effect = lower value 1 | locus YDR388W, stronger effect = lower value 0.993 | locus YDR392W, strain spt3, stronger effect = lower value 0.965 | locus YDR502C, strain sam2, stronger effect = lower value 1.01 | locus YEL003W, strain gim4, stronger effect = lower value 0.979 | locus YEL037C, strain rad23, stronger effect = lower value 0.969 | locus YEL061C, strain CIN8 (second series), stronger effect = lower value 0.954 | locus YEL061C, strain CIN8, stronger effect = lower value 1.01 | locus YER002W, strain NOP16, stronger effect = lower value 1.02 | locus YER015W, strain faa2, stronger effect = lower value 0.983 | locus YER016W, strain bim1, stronger effect = lower value 0.977 | locus YER110C, stronger effect = lower value 0.996 | locus YER111C, strain swi4, stronger effect = lower value 0.966 | locus YER155C, strain BEM2 (second series), stronger effect = lower value 0.965 | locus YER155C, strain BEM2, stronger effect = lower value 0.99 | locus YER167W, strain BCK2, stronger effect = lower value 1 | locus YFR010W, strain ubp6, stronger effect = lower value 0.968 | locus YGL078C, strain dbp3, stronger effect = lower value 1 | locus YGL086W, strain mad1, stronger effect = lower value 0.988 | locus YGL167C, strain pmr1, stronger effect = lower value 0.981 | locus YGL173C, strain kem1, stronger effect = lower value 0.984 | locus YGL227W, strain vid30, stronger effect = lower value 0.966 | locus YGL240W, strain doc1, stronger effect = lower value 0.969 | locus YGL248W, strain PDE1, stronger effect = lower value 1 | locus YGL253W, strain hxk2, stronger effect = lower value 0.963 | locus YGR078C, strain PAC10, stronger effect = lower value 1 and 1.05 | locus YGR135W, strain pre9, stronger effect = lower value 0.986 | locus YGR229C, strain SMI1, stronger effect = lower value 1.01 | locus YGR252W, strain gcn5, stronger effect = lower value 0.978 | locus YHR013C, strain ard1, stronger effect = lower value 0.972 | locus YHR027C, strain rpn1, stronger effect = lower value 0.974 | locus YHR030C, strain SLT2, stronger effect = lower value 1.01 | locus YHR079C, strain IRE1 (second series), stronger effect = lower value 0.994 | locus YHR094C, strain hxt1, stronger effect = lower value 0.998 | locus YHR129C, strain ARP1, stronger effect = lower value 1 | locus YHR142W, strain chs7, stronger effect = lower value 0.968 | locus YHR200W, strain rpn10, stronger effect = lower value 0.993 | locus YIL066C, strain RNR3, stronger effect = lower value 1 | locus YIL073C, strain SPO22, stronger effect = lower value 1.02 | locus YIL125W, strain kgd1, stronger effect = lower value 0.996 | locus YIR030C, strain dcg1, stronger effect = lower value 0.996 | locus YJL092W, strain hpr5, stronger effect = lower value 0.954 | locus YJL095W, strain BCK1 (second series), stronger effect = lower value 0.979 | locus YJL095W, strain BCK1, stronger effect = lower value 1 | locus YJL115W, strain asf1, stronger effect = lower value 0.966 | locus YJL129C, strain trk1, stronger effect = lower value 0.965 | locus YJL134W, strain LCB3, stronger effect = lower value 1 | locus YJL154C, strain vps35, stronger effect = lower value 0.979 | locus YJL164C, strain tpk1, stronger effect = lower value 1 | locus YJL166W, strain qcr8, stronger effect = lower value 1.01 | locus YJL168C, strain set2, stronger effect = lower value 0.99 | locus YJL187C, strain SWE1 (second series), stronger effect = lower value 1.01 | locus YJL187C, strain SWE1, stronger effect = lower value 0.968
